# Source: PubChem BioAssay
# BoNT A protease: BoNT/A light chain protease inhibitors, primary screen, biochemical, flow cytometry, MLPCN library; Botulinum neurotoxin type A light chain protease (Clostridium botulinum A str. ATCC 3502); multiplex microsphere protease substrate cleavage; inhibition, % at 10 µM; 0.17% of 360,000 active; further: plate controls were buffer without enzyme for full effect and enzyme alone for no effect
# Anthrax LF inh2: Bacillus anthracis LF protease inhibitors, primary screen, biochemical, multiplex microsphere, MLPCN library; Lethal factor (Bacillus anthracis), P15917; multiplex microsphere protease cleavage assay; inhibition, % at 10 µM; 0.12% of 360,000 active; AID 588501, 2011; further: plate controls were buffer without enzyme for full effect and enzyme alone for no effect
# Target sequence (P15917 whole entry, looked up): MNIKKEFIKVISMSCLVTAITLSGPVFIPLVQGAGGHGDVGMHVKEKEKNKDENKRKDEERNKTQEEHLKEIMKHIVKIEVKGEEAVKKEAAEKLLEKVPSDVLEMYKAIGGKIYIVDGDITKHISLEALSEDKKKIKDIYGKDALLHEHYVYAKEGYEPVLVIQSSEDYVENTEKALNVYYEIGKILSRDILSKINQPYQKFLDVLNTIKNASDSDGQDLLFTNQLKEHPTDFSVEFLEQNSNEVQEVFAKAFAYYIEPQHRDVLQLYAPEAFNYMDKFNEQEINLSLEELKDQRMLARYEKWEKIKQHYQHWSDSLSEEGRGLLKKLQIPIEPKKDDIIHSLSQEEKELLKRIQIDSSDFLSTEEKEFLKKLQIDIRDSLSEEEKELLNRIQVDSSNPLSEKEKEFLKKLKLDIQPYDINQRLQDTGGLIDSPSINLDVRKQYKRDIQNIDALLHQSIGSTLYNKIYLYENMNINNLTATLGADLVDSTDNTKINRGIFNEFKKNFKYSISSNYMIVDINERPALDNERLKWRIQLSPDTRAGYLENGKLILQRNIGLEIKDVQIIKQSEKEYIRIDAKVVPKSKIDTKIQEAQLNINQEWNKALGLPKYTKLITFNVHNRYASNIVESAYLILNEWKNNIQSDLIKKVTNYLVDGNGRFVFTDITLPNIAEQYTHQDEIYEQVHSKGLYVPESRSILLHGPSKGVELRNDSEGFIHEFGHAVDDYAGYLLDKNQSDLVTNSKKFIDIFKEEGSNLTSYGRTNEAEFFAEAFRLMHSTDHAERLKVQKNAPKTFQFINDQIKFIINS
# Bead autofluor: flagged as autofluorescent in microsphere protease counterscreen; 3.1% of 360,000 active; compound autofluorescence counterscreen, microsphere flow cytometry; stronger effect = higher value; fluorescence intensity (test concentration not listed); in the data active means fluorescence intensity above about 16000; inconclusive means no clear call, values can overlap the other calls
# BoNT-F LC inh: BoNT/F light chain protease inhibitors, primary screen, biochemical, flow cytometry, MLPCN library; Botulinum neurotoxin type F light chain protease (Clostridium botulinum); Multiplex microsphere protease cleavage assay; inhibition, % at 10 µM; 0.22% of 360,000 active; AID 588497, 2011; in the data active means inhibition above about 35%, passing the limit was not always enough; inconclusive means no clear call, values can overlap the other calls; further: plate controls were buffer without enzyme for full effect and enzyme alone for no effect
# * marks the source's active call; other numbers are inactive results; ? = inconclusive. Compounds with a hit are over-represented: about 3.5% of the library has one in this group of screens. Unless noted, no stated cut-off is given here; in the data, active means inhibition above about 30%; inconclusive means no clear call, values can overlap the other calls; inactive means below that.
SMILES,BoNT A protease,Anthrax LF inh2,Bead autofluor,BoNT-F LC inh
O=C(c1cc(-c2ccccc2O)on1)N1CCc2ccccc2C1,0.4,0.3,6115,-3.5
COc1ccc(CCNC(=O)c2noc3c2CCCC3)cc1OC,1.5,2.1,21948*,-0.2
C=CCn1c(O)c(C(C)=NCCN2CCOCC2)c(=O)[nH]c1=O,3.2,5.0,21797*,2.9
O=C(COC(=O)c1n[nH]c2ccccc12)NC(=O)NC12CC3CC(CC(C3)C1)C2,?,-1.6,19573*,2.5
CC1CCN(C(=O)COC(=O)c2cccs2)CC1,-0.6,0.1,3866,-1.4
O=C(Nn1cnnc1)c1cc2cc(Br)ccc2oc1=O,-0.7,-2.6,23909*,-2.6
Cc1occc1-c1nnc(SCC(=O)N(C)C)o1,-0.5,3.6,19878*,-0.2
CC(C)c1ccccc1NC(=O)c1ccc2ncsc2c1,-3.3,12.6,2912,-12.1
Cc1ccc(C(=O)NNC(=O)c2ccc(NC(=O)C(C)(C)C)cc2)cc1,0.1,10.0,3269,-11.4
COc1ccc(CC/C(=N\O)C2(O)CCCCC2)cc1,-1.5,-3.3,24221*,-6.7
Cc1cc(C)cc(OCCNC(=O)c2ccc(Br)cc2)c1,-1.4,10.7,3412,-10.3
O=C(O)C1CCCN1C(=O)C1CCN(S(=O)(=O)c2cccc(C(F)(F)F)c2)CC1 (configuration not stated),1.5,-1.7,?,-1.4
COC(=O)c1ccc(NC(=O)Cc2ccccc2)cc1,-0.3,11.5,9743,-2.8
Clc1ccc(N2COC3c4cccc5cccc(c45)C32)cc1 (configuration not stated),0.1,-1.3,22405*,-1.6
c1csc(-c2ncc3ccccn23)c1,14.0,15.2,3405,20.6
O=C(CSc1ccccc1F)NNC(=O)c1ccncc1,-0.1,-3.8,3623,-7.3
O=C(CCS(=O)(=O)Cc1ccc(Cl)cc1)NCCCN1CCOCC1,-0.4,-1.3,23981*,-0.8
CC(=O)N(C)c1ccc(NS(=O)(=O)Cc2ccccc2)cc1,?,-0.4,22151*,0.8
CN(Cc1nc2ccccc2c(=O)[nH]1)C(=O)c1cccc(NC(=O)c2cccs2)c1,0.1,0.8,3920,2.0
CCc1c(C(=O)Nc2ccncc2)csc1C,-0.7,-7.3,23043*,-1.9
CC1=C(C(=O)Nc2ccccc2)C(c2ccco2)NC(=S)N1 (configuration not stated),-2.1,-1.2,24277*,-6.8
CN(C)CCNC(=O)c1cc2cc(Br)ccc2oc1=O,-0.6,0.5,10526,-12.7
COc1ccc(CC(=O)Nc2ccc(S(=O)(=O)Nc3ncccn3)cc2)cc1OC,0.9,-3.4,4350,-6.0
CCOc1ccccc1C1C(C#N)=C(N)Oc2cc(N)ccc21 (configuration not stated),3.1,-7.0,21823*,0.5
CCCCc1nc2ccccc2c(=O)n1-c1ccccc1O,0.2,-0.2,2493,11.2
SMILES,BoNT A protease,Anthrax LF inh2,Bead autofluor,BoNT-F LC inh
C/C(=N\NC(=O)c1c[nH]c2ccccc12)c1ccc(C)o1,-2.2,-1.1,23011*,-3.7
CC(C)=CC(=O)Nc1ccccc1Br,-4.5,-3.9,17220*,-5.0
COC(=O)C1=C(C)N(C(C)C)C(=O)C1(NC(=O)C1CCCCC1)C(F)(F)F (configuration not stated),?,-4.0,19805*,1.5
CC(NS(=O)(=O)c1ccccc1)C1CC2CCC1C2 (configuration not stated),0.8,2.4,4322,1.5
O=C(CN1C(=O)c2ccccc2C1=O)OC(C(=O)c1ccc(Cl)cc1)c1ccccc1 (configuration not stated),-4.4,-1.3,21488*,-6.1
CN(C)c1ccc(CN(C(=O)COc2ccc(F)cc2)C2CCS(=O)(=O)C2)cc1 (configuration not stated),-2.7,-3.6,20985*,-0.8
O=C(NCc1ccc(Cl)c(Cl)c1)c1cc(C2CCCCN2C(=O)OCCF)on1 (configuration not stated),0.2,-2.0,3461,-0.9
CCn1c(SCC(=O)NCc2ccccc2)nnc1-c1c[nH]c2ccccc12,0.6,-7.3,22868*,-2.5
COc1ccc(NS(=O)(=O)c2cc(C(=O)N(C)CCc3ccccn3)ccc2Cl)cc1,0.5,-0.9,3632,0.0
O=C(CNS(=O)(=O)c1ccccc1)Nc1ccc(C(F)(F)F)cc1,-0.2,-3.2,10817,-4.1
COc1ccccc1NC(=O)/C=C/c1cc([N+](=O)[O-])ccc1OC(F)F,-0.3,2.8,6184,-8.5
O=C(Nc1ccccc1C(F)(F)F)c1cc(S(=O)(=O)N2CCC3(CC2)OCCO3)ccc1F,-0.9,-1.0,23758*,-1.4
CCOC(=O)c1c(CN2CCC(C)CC2)oc2ccc(OC)cc12,-0.3,-2.3,20393*,-0.6
NNC(=O)c1cn2ccccc2n1,?,-5.3,19411*,1.0
